# From PubChem BioAssay (NCATS)
# Assay: qHTS profiling of the MIPE4 collection as inhibitors of Plasmodium falciparum (DD2) proliferation (Rep 2) (AID 743346)
# Conditions: P. falciparum Dd2 in erythrocytes, SYBR Green DNA, 72 h; at 28.5 µM unless noted
# Excerpt: Plasmodium falciparum is a virulent malarial parasite that kills 1-2 million people worldwide each year. Transmitted by mosquitoes, the sporozoite form of the parasite enters the blood stream to infect hepatocytes, where they become merozoites that infect red blood cells (erythrocytes). Within erythrocytes, merozoites begin a […] cycle of growth and division, after which the parasite is released to infect new red blood cells. Gametocytes, which form within erythrocytes as well, circulate in the bloodstream and are ingested by the mosquito, thereby completing the life cycle. To profile malarial isolates for differential chemical responses and to identify inhibitors of malarial growth, an assay that measures P. falciparum growth and replication within erythrocytes was employed. This assay uses a DNA binding fluorescent dye (SYBR Green) to detect parasite DNA following cell lysis. Because mature erythrocytes lack DNA, only Plasmodium-derived DNA is detected.
# The SYBR Green viability assay was adapted from a method described previously (Plouffe et al., 2008). For screening 3 ul culture medium was dispensed into 1536 well black clear bottom plates (Aurora Biotechnologies) using a Multidrop Combi (Thermo Fisher Scientific Inc.), 23 nL compounds in DMSO were added by a pin tool (Kalypsys), and 5 ul of erythrocytes infected with P. falciparum (0.3% parasitemia, 2.5% hematocrit final concentration) were added. The plates were incubated at 37 C in a humidified incubator in 5% CO2 for 72 h, and 2 ul lysis buffer (20 mM Tris HCl, 10 mM EDTA, 0.16% saponin, 1.6% triton X, 10X SYBR Green I supplied as 10,000X […] by Invitrogen) was added to each well. The plates were mixed for 25 sec with gentle shaking and incubated overnight at room temperature in the dark. The following morning, fluorescence intensity at 485(14) nm excitation and 535(25) nm emission wavelengths was measured on an EnVision (Perkin Elmer) plate reader. Plate reads were normalized relative to the control inhibitor (0.29 uM artemisinin) and vehicle (DMSO) wells present on each plate and then corrected by an algorithm using vehicle-only control plates at the beginning and end of the compound plate stack.
row,Structure (SMILES),"parasite growth, % of control (lower = inhibition)"
1,CC(C)OC(=O)OCOP(=O)(CO[C@H](C)Cn1cnc2c(N)ncnc21)OCOC(=O)OC(C)C,74.1%
2,CC(C)c1cccc(C(C)C)c1O,85.1%
3,CC[N+](CC)(CC)CCOc1cccc(OCC[N+](CC)(CC)CC)c1OCC[N+](CC)(CC)CC,133%
4,O=c1[nH]cnc2[nH]ncc12,153%
5,Nc1ccn(C[C@@H](CO)OCP(=O)(O)O)c(=O)n1,97.9% [at 9.64 µM]
6,O=C(O)CCCc1ccc(N(CCCl)CCCl)cc1,81.2%
7,CCC1(C)CC(=O)NC1=O (stereo unspecified),96.3%
8,Cn1c(=O)c2[nH]cnc2n(C)c1=O,114%
9,C[C@](O)(CS(=O)(=O)c1ccc(F)cc1)C(=O)Nc1ccc(C#N)c(C(F)(F)F)c1,33.5%
10,CCOC(=O)C1=C[C@@H](OC(CC)CC)[C@H](NC(C)=O)[C@@H](N)C1,101%
11,CCC1(c2ccc(N)cc2)CCC(=O)NC1=O (stereo unspecified),117%
12,Cc1onc(-c2ccccc2)c1C(=O)N[C@@H]1C(=O)N2[C@@H](C(=O)O)C(C)(C)S[C@@H]12,92.1%
13,CN1C(=O)COc2c(C(=O)NC3CN4CCC3CC4)cc(Cl)cc21 (stereo unspecified),95.9%
14,C[C@]12CC[C@H]3[C@@H](CC[C@@]45O[C@H]4C(O)=C(C#N)C[C@]35C)[C@H]1CC[C@H]2O,55.7%
15,CN1C(=O)CCS(=O)(=O)C1c1ccc(Cl)cc1 (stereo unspecified),126%
16,O=P1(N(CCCl)CCCl)NCCCO1 (stereo unspecified),39.6%
17,C[C@]12CC[C@@H]3c4ccc(OC(=O)N(CCCl)CCCl)cc4CC[C@H]3[C@@H]1CC[C@@H]2OP(=O)(O)O,86.3%
18,COc1cc(OC)c(OC)cc1C=O,110%
19,C[C@]12CCC(=O)C=C1CC[C@@H]1[C@H]3CC[C@](C)(O)[C@@]3(C)CC[C@@H]12,65.8% [at 57.5 µM]
20,CC(=O)CC(c1ccccc1)c1c(O)c2ccccc2oc1=O (stereo unspecified),69.5%
21,CC(C)N(CCC(C(N)=O)(c1ccccc1)c1ccccn1)C(C)C (stereo unspecified),42.5%
22,CC(=O)N1CCN(c2ccc(OC[C@H]3CO[C@](Cn4ccnc4)(c4ccc(Cl)cc4Cl)O3)cc2)CC1,31%
23,CC(NC(C)(C)C)C(=O)c1cccc(Cl)c1 (stereo unspecified),31%
24,COCCCOc1ccnc(CS(=O)c2nc3ccccc3[nH]2)c1C (stereo unspecified),63.9%
25,CC(C)[C@H](N)C(=O)OCCOCn1cnc2c(=O)[nH]c(N)nc21,136%
26,CC(C)C[C@H](CN)CC(=O)O,89%
